# Test results taken from PubChem BioAssay.
# Activity calls are given as the source filed them. Unless noted, how the calls were made is not given here.
# Key:
# [1] = anti-His antibody binders, primary screen, artefact control for SMM control protein annotation, biochemical, small-molecule microarray, 635 nm fluorescence (AID 1128); conditions: anti-His Alexa647 antibody binding, higher = more signal;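 further: score merges feature fluorescence with signal-to-noise for each printed compound spot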
# [2] = test system: Human papillomavirus type 1a E7 protein (residues 1-88); assay: HPV1a E7 small-molecule binders, primary screen, biochemical, small-molecule microarray, residues 1-88, 635 nm (AID 1129); conditions: small-molecule microarray binding, fluorescence 635 nm; higher = more signal
# [3] = target: Focal adhesion kinase 1 (Homo sapiens) (UniProt Q05397); assay: small-molecule microarray binders of FAK, primary screen, biochemical, 635/667 nm fluorescence, BSA, DTT (AID 1130); conditions: PTK2 binding, 635 nm fluorescence, higher = more signal;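 further: composite of spot emission at 667 nm and signal to noise over triplicate slides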
# [4] = test system: Fibrinogen (Alexa647-labelled); assay: fibrinogen binders on compound microarrays, profiling panel, artefact control for SMM control-protein annotation, biochemical, small-molecule microarray, 635/667 nm fluorescence (AID 1131); conditions: fibrinogen-A647 binding fluorescence, higher = more signal;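 further: z-score merges 667 nm fluorescence with per-spot signal-to-noise over triplicate slides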
# [5] = target: Follistatin (Homo sapiens) (UniProt P19883); assay: follistatin binders on small-molecule microarrays, primary screen, biochemical, small-molecule microarray, 635/667 nm fluorescence (AID 1132); conditions: FST binding, 635 nm fluorescence, higher = more signal
# [6] = target: Fibroblast growth factor 2 (Homo sapiens) (UniProt P09038); assay: FGF2 binders on small-molecule microarrays, primary screen, biochemical, small-molecule microarray, 635/667 nm fluorescence (AID 1133); conditions: small-molecule microarray binding, FGF2, fluorescence 635/667; higher = more signal
# [7] = mitochondrial membrane potential change in A549 cells, profiling panel, cell-based, JC-1 fluorescence, basal, 24 h, 100 nL (AID 1138); conditions: higher = more signal;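 further: A549 lung adenocarcinoma cells under basal conditions with no added stimulus; test concentration not given here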
# Lefty1 = Lefty1 binders on small-molecule microarrays, primary screen, biochemical, small-molecule microarray, 635/667 nm fluorescence (AID 1139); conditions: small-molecule microarray binding, fluorescence 635/667; higher = more signal
# [8] = test system: wheat germ agglutinin (Triticum aestivum), Alexa647-labelled; assay: wheat germ agglutinin binders on compound microarrays, profiling panel, artefact control for SMM control-protein annotation, biochemical, small-molecule microarray, 635/667 nm fluorescence (AID 1140); conditions: WGA-A647 binding, 635 nm fluorescence, higher = more signal;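 further: score merges 667 nm feature emission with signal to noise over triplicate slides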
# [9] = target: Luciferin 4-monooxygenase (Photinus pyralis) (UniProt P08659); assay: firefly luciferase enzyme inhibitors, primary screen, biochemical, luminescence, purified enzyme, 2006 set (AID 1141); conditions: SteadyGlo luminescence, 30 min, higher = more signal, called active from +8 up or from −8 down;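 further: cell-free assay with purified firefly luciferase at 100 ng per well in PBS; test concentration not given here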
# [10] = test system: Wnt5a (protein binding on small-molecule microarray); assay: Wnt5a binders on small-molecule microarray, primary screen, biophysical, 635/667 nm fluorescence (AID 1142); conditions: 635 nm fluorescence, higher = more signal;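 further: fluorescence read at 667 nm with signal to noise per printed feature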
# [11] = cell viability in Huh7 cells, primary screen, cytotoxicity control for HCV replication inhibitor project, CellTiter-Glo luminescence, basal, 48 h (AID 1143); conditions: Huh7 HCV replicon, higher = more signal, called active from +8 up or from −8 down;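 further: Huh7 hepatoma cells carrying a hepatitis C replication reporter with no stimulus; test concentration not given here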
# [12] = P. aeruginosa biofilm formation inhibitors, primary screen, PAO1 strain, BacTiter-Glo luminescence, LB-PBS (AID 1144); conditions: 12 h, higher = more signal
# [13] = CREB reporter modulators without forskolin, primary screen, cell-based, PC12, CRE-LacZ reporter, unstimulated (AID 1145); conditions: no forskolin, luminescence, 4.5 h, higher = more signal, called active from +8 up or from −8 down
# [14] = CREB reporter modulators under forskolin, primary screen, cell-based, PC12, CRE-LacZ reporter, forskolin-stimulated (AID 1146); conditions: luminescence, 4.5 h, higher = more signal, called active from +8 up or from −8 down;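 further: PC12 cells with 6xCRE LacZ reporter stimulated by forskolin 10 µM; beta-galactosidase reporter signal reflecting CREB driven transcription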
# [15] = target: Streptavidin (Streptomyces avidinii) (UniProt P22629); assay: streptavidin binders on small-molecule microarray, primary screen, artefact control for SMM compound annotation, biophysical, 635/667 nm fluorescence (AID 1147); conditions: streptavidin binding, higher = more signal;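 further: signal reflects streptavidin binding to arrayed compounds as a control protein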
# [16] = small-molecule binders of probe aInhba, primary screen, biochemical, small-molecule microarray, 635/667 nm fluorescence (AID 1148); conditions: higher = more signal;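 further: score merges 667nm spot fluorescence with signal-to-noise for antibody binding to printed compounds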
# Torsin-1A (Homo sapiens) [17] = target: Torsin-1A (Homo sapiens) (UniProt O14656); assay: torsin A binders from cell lysate, primary screen, small-molecule microarray, wild-type, 635/667 nm (AID 1149); conditions: COS7 hTOR1A-WT lysate, 635 nm fluorescence, higher = more signal
# Torsin-1A (Homo sapiens) [18] = target: Torsin-1A (Homo sapiens) (UniProt O14656); assay: small-molecule binders of mutant TOR1A in lysate, primary screen, cell lysate, small-molecule microarray, COS7 lysate, 635/667 nm fluorescence (AID 1150); conditions: COS7 hTOR1A mutant lysate, 635 nm fluorescence, higher = more signal;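 further: score pools 667 nm emission and signal to noise measuring lysate protein binding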
# [19] = test system: Sonic hedgehog protein (Shh); assay: small-molecule binders of Shh protein, primary screen, biochemical, small-molecule microarray, 635/667 nm fluorescence (AID 1151); conditions: small-molecule microarray binding, 635 nm fluorescence; higher = more signal;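 further: Shh protein binding to compounds spotted on small-molecule microarray slides; score combines spot fluorescence intensity with signal-to-noise across triplicate slides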
# Sequence of Luciferin 4-monooxygenase (Photinus pyralis) (P08659 whole entry, looked up): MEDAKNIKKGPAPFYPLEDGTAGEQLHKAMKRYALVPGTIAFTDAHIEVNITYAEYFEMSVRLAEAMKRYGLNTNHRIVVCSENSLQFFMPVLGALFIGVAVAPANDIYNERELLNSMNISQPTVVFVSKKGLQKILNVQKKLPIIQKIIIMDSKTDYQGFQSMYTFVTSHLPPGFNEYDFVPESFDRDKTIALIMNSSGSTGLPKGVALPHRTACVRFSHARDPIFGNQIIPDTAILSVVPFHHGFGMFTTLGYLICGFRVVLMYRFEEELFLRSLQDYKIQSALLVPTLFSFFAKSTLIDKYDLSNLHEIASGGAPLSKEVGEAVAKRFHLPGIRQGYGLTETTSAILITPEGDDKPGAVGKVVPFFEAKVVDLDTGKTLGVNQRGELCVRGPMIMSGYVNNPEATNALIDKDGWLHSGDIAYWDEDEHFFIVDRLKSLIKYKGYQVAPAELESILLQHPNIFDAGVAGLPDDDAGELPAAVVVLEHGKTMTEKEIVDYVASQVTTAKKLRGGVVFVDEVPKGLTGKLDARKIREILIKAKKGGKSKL
# Sequence of Streptavidin (Streptomyces avidinii) (P22629 whole entry, looked up): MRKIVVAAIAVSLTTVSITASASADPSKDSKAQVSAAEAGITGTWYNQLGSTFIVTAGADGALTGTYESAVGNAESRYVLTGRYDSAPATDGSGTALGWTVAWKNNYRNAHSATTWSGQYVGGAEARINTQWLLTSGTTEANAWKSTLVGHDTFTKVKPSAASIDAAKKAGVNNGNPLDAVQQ
# Sequence of Fibroblast growth factor 2 (Homo sapiens) (P09038 whole entry, looked up): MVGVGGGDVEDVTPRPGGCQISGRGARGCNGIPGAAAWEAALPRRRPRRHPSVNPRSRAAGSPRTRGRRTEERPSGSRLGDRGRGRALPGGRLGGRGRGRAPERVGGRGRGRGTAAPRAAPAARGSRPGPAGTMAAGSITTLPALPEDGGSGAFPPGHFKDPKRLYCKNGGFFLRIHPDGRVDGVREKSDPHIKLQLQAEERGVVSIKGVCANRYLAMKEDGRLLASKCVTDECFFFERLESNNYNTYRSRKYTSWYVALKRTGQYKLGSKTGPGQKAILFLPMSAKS
# Sequence of Torsin-1A (Homo sapiens) (O14656 whole entry, looked up): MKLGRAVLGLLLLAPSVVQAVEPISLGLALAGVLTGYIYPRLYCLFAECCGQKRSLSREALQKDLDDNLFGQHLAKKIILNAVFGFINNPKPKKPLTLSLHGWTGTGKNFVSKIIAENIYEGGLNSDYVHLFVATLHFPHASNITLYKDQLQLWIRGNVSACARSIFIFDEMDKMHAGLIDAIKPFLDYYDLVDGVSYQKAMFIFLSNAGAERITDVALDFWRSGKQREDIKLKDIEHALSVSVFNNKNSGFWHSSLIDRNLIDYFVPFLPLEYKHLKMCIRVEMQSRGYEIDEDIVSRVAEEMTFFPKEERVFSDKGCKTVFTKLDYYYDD
# Sequence of Follistatin (Homo sapiens) (P19883 whole entry, looked up): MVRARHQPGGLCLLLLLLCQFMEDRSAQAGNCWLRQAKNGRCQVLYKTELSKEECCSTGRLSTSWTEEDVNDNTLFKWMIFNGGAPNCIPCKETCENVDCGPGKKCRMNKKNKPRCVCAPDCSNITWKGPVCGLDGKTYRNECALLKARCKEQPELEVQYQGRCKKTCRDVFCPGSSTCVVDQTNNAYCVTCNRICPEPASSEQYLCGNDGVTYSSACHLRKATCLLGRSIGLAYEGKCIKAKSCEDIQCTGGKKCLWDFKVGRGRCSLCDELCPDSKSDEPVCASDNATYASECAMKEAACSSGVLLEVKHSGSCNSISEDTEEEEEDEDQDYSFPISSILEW
# Sequence of Focal adhesion kinase 1 (Homo sapiens) (Q05397 whole entry, looked up): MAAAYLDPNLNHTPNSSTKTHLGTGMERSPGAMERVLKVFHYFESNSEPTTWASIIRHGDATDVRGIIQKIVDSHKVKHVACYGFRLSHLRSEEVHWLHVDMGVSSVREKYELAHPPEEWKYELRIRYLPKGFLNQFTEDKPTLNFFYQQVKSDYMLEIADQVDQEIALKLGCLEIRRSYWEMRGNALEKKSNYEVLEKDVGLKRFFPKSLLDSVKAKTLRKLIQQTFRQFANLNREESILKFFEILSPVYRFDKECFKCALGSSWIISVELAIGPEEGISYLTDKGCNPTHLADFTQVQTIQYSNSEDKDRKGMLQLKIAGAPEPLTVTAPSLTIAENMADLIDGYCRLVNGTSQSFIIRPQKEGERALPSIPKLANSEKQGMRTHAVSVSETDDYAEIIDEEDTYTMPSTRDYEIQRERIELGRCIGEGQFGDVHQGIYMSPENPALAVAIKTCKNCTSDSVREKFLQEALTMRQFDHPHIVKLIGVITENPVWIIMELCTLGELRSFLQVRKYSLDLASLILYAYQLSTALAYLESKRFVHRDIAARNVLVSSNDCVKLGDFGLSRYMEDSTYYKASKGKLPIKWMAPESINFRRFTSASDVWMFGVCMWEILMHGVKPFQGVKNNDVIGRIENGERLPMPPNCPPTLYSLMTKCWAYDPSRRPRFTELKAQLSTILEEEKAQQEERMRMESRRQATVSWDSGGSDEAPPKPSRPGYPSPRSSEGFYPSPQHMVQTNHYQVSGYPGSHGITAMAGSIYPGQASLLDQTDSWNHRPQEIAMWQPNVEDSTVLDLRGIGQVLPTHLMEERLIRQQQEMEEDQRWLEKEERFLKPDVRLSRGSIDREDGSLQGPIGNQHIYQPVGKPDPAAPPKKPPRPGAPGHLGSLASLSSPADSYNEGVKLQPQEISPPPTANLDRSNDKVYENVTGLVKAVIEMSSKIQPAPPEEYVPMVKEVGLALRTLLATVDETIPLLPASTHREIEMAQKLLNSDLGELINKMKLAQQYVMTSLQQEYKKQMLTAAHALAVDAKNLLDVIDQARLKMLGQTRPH
Compound,composite z-score [1],composite z-score [2],composite z-score [3],composite z-score [4],composite z-score [5],composite z-score [6],z-score [7],composite z-score (Lefty1),composite z-score [8],z-score [9],composite z-score [10],z-score [11],z-score [12],z-score [13],z-score [14],composite z-score [15],composite z-score [16],composite z-score (Torsin-1A (Homo sapiens) [17]),composite z-score (Torsin-1A (Homo sapiens) [18]),composite z-score [19]
NCCCCCCNC(=O)[C@@H]1C[C@@H]2C(=O)N[C@@H](CCCCN)C(=O)N2[C@@H]1c1ccc(O)cc1,1.91,0.153,0.353,-1.97,0.998,1,-0.903,0.731,0.961,0.715 (inactive),0.0704,-2.28 (inactive),-0.611 (inactive),-1.35 (inactive),-0.965 (inactive),-0.865,0.033,0.822,1.03,1.62
CCCCC(O)C1C=CC2C(=O)N(C)C(=O)C2N1N(c1ccccc1)c1ccccc1 (stereo not given),1.92,1.15,0.912,0.824,0.613,-0.604,0.804,0.194,1.21,-0.004 (inactive),0.29,-0.975 (inactive),0.092 (inactive),1.59 (inactive),0.281 (inactive),0.971,0.0075,0.14,0.464,0.471
COC(=O)C1=CC(CCCO)=CC(c2cccs2)N(Cc2cccc(OC(F)(F)F)c2)C=C1C(=O)OC (stereo not given),1.51,1.23,2.18,0.972,1.23,-0.141,1.87,0.233,1.13,-1.41 (inactive),0.237,-3.26 (inactive),0.759 (inactive),-0.815 (inactive),0.0187 (inactive),1.93,-0.0619,1,1.56,-0.403
CC(C)N1CC=CC23O[C@@H]4C=CCCOC(=O)C4[C@H]2C(=O)N(CCCO)[C@@H]3C1=O (stereo not given in full),0.939,-0.0707,0.248,-1.09,-0.0801,-0.565,-1.31,-0.0004,-0.467,0.0763 (inactive),-0.352,-2.89 (inactive),-0.614 (inactive),-0.749 (inactive),-0.313 (inactive),-0.912,-0.0933,-1.02,-0.457,0.403
CCOc1cc(C(O)C2C=CC3C(=O)NC(=O)C3N2Nc2ccc(Cl)cc2Cl)ccc1O (stereo not given),-0.254,-0.537,0.725,0.332,-0.403,-0.744,-0.262,-1.33,0.235,0.445 (inactive),-0.0753,0.625 (inactive),-0.542 (inactive),1 (inactive),-0.323 (inactive),-0.431,0.0427,-0.662,-0.141,-0.479
